KKLEB tox – cytotoxicity in KKLEB CF airway cells, primary screen, cytotoxicity control for CF NF-kB inhibitor project, cell-based, uHTS, fluorescence assay plates | KKLEB CF airway cells viability, ATPlite luminescence, overnight; active compounds read low; cells stimulated with P. aeruginosa culture filtrate | activity change (cytotoxicity), % at 5 µM | 360,000 compounds, 0.36% hits | AID 602141, 2011;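 active = corrected activity change at or below -50% at 5 µM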
Shn3 3UTR inh – reduction of Shn3 3'UTR firefly luciferase signal, primary screen, Schnurri-3 inhibitor project, cell-based, Clone20 osteoblasts, set 2; inhibition, % at 12.5 µM; AID 588674, 2011; 360,000 compounds, 0.52% hits; Clone20 osteoblast Shn3 3'UTR firefly luciferase, 24 h;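 active = mean inhibition of at least 75% with every replicate also reaching 75%; inconclusive = mean inhibition at least 75% but some replicate below; inactive = mean inhibition below 75%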;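 also: 0% = median of neutral control wells and 100% = pilot-screen positive control compound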
CF NFkB inh – inhibitors of PAF-induced NF-kB signaling, primary screen, cell-based, GFP fluorescence, uHTS. 360,000 compounds, 0.86% hits. KKLEB NF-kB-GFP reporter, GFP fluorescence overnight. AID 588850, 2011. inhibition, % at 5 µM;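 active = at least 50% inhibition at 5 µM, scaled per plate between neutral and stimulator controls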;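 also: PAF is a Pseudomonas aeruginosa culture filtrate used as stimulus; plate controls were PAF-stimulated DMSO wells for no effect and unstimulated DMSO wells for full effect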
PAX8 reporter – inhibitors of PAX8-driven TPO luciferase reporter, primary screen, RMG-I cells, single concentration; SteadyGlo, 24 h; inhibition, % at 12.6 µM; 360,000 compounds, 1.2% hits; AID 652154, 2013;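 active = mean replicate inhibition at least 60% with every replicate also reaching 60%; inconclusive = only one of the two criteria is met; inactive = mean below 60% and not all replicates reaching 60%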;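 also: luciferase light reporting Pax8 driven TPO promoter activity; plate controls were median of neutral control wells for no effect and mitoxantrone controls for full effect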
LGR2 inh – inhibitors of bursicon-induced LGR2 CRE-luciferase signal, primary screen, cell-based, HEK293, CRE-luciferase reporter, bursicon stimulation | inhibition, % at 9.99 µM | 380,000 compounds, 0.35% hits | bursicon-stimulated, 4 h | Drosophila bursicon receptor LGR2 (rickets);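 active = drop in luminescence signal, shown as inhibition above about 50% in the replicate tests, limit read from the data, passing the limit was not always enough; inconclusive = probably only some replicates passing the limit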;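 also: agonist challenge used bursicon conditioned medium at about half maximal strength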
EWS-Fli inh – EWS/Fli-driven NR0B1 reporter inhibitors, primary screen, A673 cells, NR0B1 luciferase, luminescence, MLPCN library; viability-normalised; inhibition, % at 12.6 µM; 350,000 compounds, 0.67% hits;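 active = mean inhibition of at least 50% after viability correction, with every replicate also passing that limit; inconclusive = mean reaches 50% but only one of two replicates passes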;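 also: firefly luciferase signal divided by Alamar Blue viability fluorescence both relative to DMSO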
* marks the source's active call; other numbers are inactive results; ? = inconclusive; · = not tested or not shown. An excerpt weighted towards active compounds, which were near 2% of everything screened.

SMILES | KKLEB tox | Shn3 3UTR inh | CF NFkB inh | PAX8 reporter | LGR2 inh | EWS-Fli inh
COc1ccc(-c2cc(=O)c3ccccc3[nH]2)cc1 | 4 | 5 | 21 | -37 | -22 | -31
CN(C)S(=O)(=O)c1cccc(NC(=O)COc2ccccc2C(=O)Nc2ccccc2)c1 | 12 | 67 | -9 | 38 | 45* | 13
Cc1ccc(Cn2c(C)c3cnn(CC(=O)NC4CCCC4)c(=O)c3c2C)cc1 | -13 | -22 | -2 | -83 | -22 | -40
C[C@@H]1CN([C@@H](C)CO)C(=O)c2cc(NC(=O)c3ccncc3)ccc2O[C@@H](C)CCCCO[C@H]1CN(C)Cc1ccc(C(F)(F)F)cc1 | · | · | · | 51 | 14 | 2
COc1ccc(CC(=O)N2N=C(c3ccncc3)CC2(O)C(F)(F)F)cc1 (stereo unspecified) | -23 | 19 | 16 | 31 | 9 | 53*
Cc1ccc(N=N/C(=C\O)C(=O)c2ccc(Cl)cc2)cc1 | -57* | 15 | 76* | 42 | -4 | 9
CCC(=O)N[C@H]1CC[C@H](CCn2cc(C3CC3)nn2)O[C@@H]1CO | · | · | · | -7 | 14 | -2
CCCNC(=O)[C@@H]1N[C@@H]2c3ccc(C4=CCCC4)c(=O)n3C[C@@H]2[C@H]1CO | · | · | · | 6 | 10 | -3
CCS(=O)(=O)Nc1ccc2c(c1)C(=O)N(C)C[C@H](OC)[C@H](C)CN(C(=O)NC(C)C)[C@@H](C)CO2 | · | · | · | · | -5 | -13
CCN(CC)C(=O)Oc1ccc2c(=O)c(-c3ccc(OC)cc3)coc2c1 | 9 | -17 | 0 | · | -26 | -66
COC(=O)c1[nH]c2c(c1C)C(=O)CC(c1cc(OC)ccc1OC)C2 (stereo unspecified) | -7 | 15 | 24 | 21 | 12 | 54*
COc1cc2c(cc1NC(=O)C(Cl)Cl)-c1ccc(NC(=O)C(Cl)Cl)cc1C2 | -14 | 7 | -10 | 79* | 0 | 23
CC=Cc1ccc2n(c1=O)C[C@@H]1[C@@H](CO)[C@H](C(=O)N[C@H](C)c3ccccc3)[C@H]2N1Cc1ccccc1 (mixture of isomers) | · | · | · | -18 | -1 | -1
O=C1c2cccc3c([N+](=O)[O-])ccc(c23)C(=O)N1Cc1cccnc1 | -4 | 49 | -1 | 34 | 103* | 38
CCSc1ncc(Cl)c(C(=O)Nc2ccc(S(N)(=O)=O)cc2)n1 | 16 | 25 | -21 | 70* | -1 | 18
COc1ccc(C(=O)NNC(=O)c2ccccn2)cc1 | -18 | 65 | -19 | 104* | · | 62*
O=C(NCc1ccccc1)C(=O)Nc1cccc(C(=O)O)c1 | 0 | 30 | -6 | 59 | 84* | 57*
CCC(=O)N(C)C[C@H]1Oc2ncc(C#Cc3cccnc3)cc2C(=O)N([C@H](C)CO)C[C@@H]1C | · | · | · | 3 | -3 | -6
Cc1noc(C)c1NC(=O)Nc1cccc2c1O[C@@H](CN(C)CC1CC1)[C@H](C)CN([C@@H](C)CO)C2=O | · | · | · | · | 4 | -7
CC(C)n1cnc2c(Nc3cccc(F)c3)nc(NCCO)nc21 | -28 | -14 | 11 | -37 | -4 | -47
C[C@H]1CN([C@@H](C)CO)S(=O)(=O)c2ccc(/C=C/c3ccccc3)cc2O[C@@H]1CN(C)Cc1cccnc1 | · | · | · | 86* | · | 20
COc1ccc(C#Cc2ccc([C@H]3[C@H](CO)N4CCCCN(Cc5ccccc5F)C[C@@H]34)cc2)cc1 | · | · | · | -35 | -37 | 8
CO[C@@H]1CN(C)C(=O)c2cc(NC(=O)c3cnccn3)ccc2OC[C@@H](C)N(C(C)=O)C[C@@H]1C | · | · | · | 3 | -26 | 1
CCOC(=O)c1ccc(NC(=O)c2ccccc2)cc1 | 4 | -116 | -4 | · | -65 | -84
O=C(O)c1ccccc1Nc1ccccc1 | 4 | 1 | -10 | -13 | 10 | 6
SMILES | KKLEB tox | Shn3 3UTR inh | CF NFkB inh | PAX8 reporter | LGR2 inh | EWS-Fli inh
C[C@@H]1CCCCO[C@@H](CN(C)S(C)(=O)=O)[C@H](C)CN([C@@H](C)CO)C(=O)c2cc(NC(=O)Nc3ccc(F)cc3)ccc2O1 | · | · | · | -1 | 4 | -8
NC(=O)c1cccc(-c2noc(-c3ccccc3F)n2)c1 | 11 | 1 | -28 | -1 | -19 | 87*
COc1cc(C(=O)Nc2ccc3c(c2)CCN3C(C)=O)cc(OC)c1OC | -3 | 16 | 4 | 6 | -1 | 67*
CNC[C@H]1OCCCC[C@H](C)Oc2ccc(NC(=O)CCC(F)(F)F)cc2C(=O)N([C@@H](C)CO)C[C@@H]1C | · | · | · | 18 | -8 | -58
CSc1nc(N)nc2c1ncn2CC(=O)N1CCN(Cc2c(C)cc(C)cc2C)CC1 | -2 | 89* | 4 | -29 | 1 | 11
COc1cc(C2c3cc4c(cc3C(OC3OC5COC(c6cccs6)OC5C(O)C3O)C3COC(=O)C23)OCO4)cc(OC)c1O (stereo unspecified) | 10 | 94* | 33 | 69* | 41 | 60*
C[C@H](CO)N1C[C@H](C)[C@@H](CN(C)Cc2ccc(C(=O)Nc3ccccc3N)cc2)Oc2ccc(NS(=O)(=O)c3ccc(F)cc3)cc2C1=O | · | · | · | 4 | 9 | 8
C[C@H]1CN([C@@H](C)CO)C(=O)c2cc(NS(=O)(=O)c3ccccc3)ccc2O[C@@H]1CN(C)Cc1ccc(-c2ccccc2)cc1 | · | · | · | 3 | -7 | 5
Cc1noc(C)c1COc1cccc(C(=O)NCCc2c[nH]c3ccccc23)c1 | -5 | 18 | -11 | 13 | 3 | 55*
O=C(N[C@H]1CC[C@H](CCNC(=O)C2CC2)O[C@@H]1CO)c1ccncc1 | · | · | · | · | 17 | 4
CC1Sc2n(c3ccccc3[n+]2C)N=C1c1ccccc1 (stereo unspecified) | -4 | 70 | -13 | 68* | -1 | ·
C[C@@H]1CN([C@H](C)CO)C(=O)c2cc(NC(=O)Nc3ccc(F)cc3)ccc2O[C@@H]1CN(C)C(=O)Nc1cccc2ccccc12 | · | · | · | 70* | 5 | 9
CC(C)(C)c1ccc(C(O)CCCN2CCC(C(O)(c3ccccc3)c3ccccc3)CC2)cc1 (stereo unspecified) | -15 | 97* | 14 | -18 | 5 | 2
O=C(NCC(F)(F)F)[C@H]1[C@H](CO)[C@H]2Cn3c(cccc3=O)[C@H]2N1Cc1cccc(F)c1 | · | · | · | -1 | -5 | -4
CC(=O)NCCC(=O)Nc1nc(-c2cccs2)c(-c2cccs2)s1 | 6 | -11 | -15 | -6 | -2 | -11
Cc1cc(N=O)c(C)cc1O | 22 | 20 | 8 | · | -4 | 2
